Assay results: PubChem BioAssay (NCI)
The panel holds about 79,000 compounds, 15% with a hit somewhere; the sample as a whole holds those more often. Rule as the data show it: active = growth inhibition above about 70%; inactive = the rest. *1 amine or outer side, *2 acyl side, *3 side chain or, on linkers, in order; H or OH if unused. Where a SMILES comes first, the peptide text is derived from it. [ ]: non-standard residue; d: D form. X8 = C=CCC(O[*:1])C(=O)[*:2]; NMeV = CN[CH](C(=O)O)C(C)C; NMeA = CN[CH](C)C(=O)O; βAla = NCCC(=O)O

Key:
[1] = NCI Yeast Anticancer Drug Screen. Data for the rad50 strain (AID 155);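 also: 0% = growth of vehicle-only cultures of the same strain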; conditions: S. cerevisiae rad50 strain growth inhibition; at 50.0 µM; active compounds read high
How it was run: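 Compounds were tested on a yeast strain with an engineered DNA damage repair alteration; the reported value is growth inhibition normalised to vehicle treatment.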

[2] = NCI Yeast Anticancer Drug Screen. Data for the mec2-1 strain (AID 157); conditions: S. cerevisiae mec2-1 strain, at 50.0 µM, active compounds read high
How it was run: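 Vehicle-treated cultures served as reference for growth inhibition of compound-exposed mec2-1 yeast.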

[3] = NCI Yeast Anticancer Drug Screen. Data for the sgs1 mgt1 strain (AID 161);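 also: 0% = growth of cultures given vehicle only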; conditions: S. cerevisiae sgs1 mgt1 strain, at 50.0 µM, active compounds read high
How it was run: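 Read-out: growth inhibition vs vehicle controls. Cells: mutant yeast strain deficient in DNA damage repair.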

[4] = NCI Yeast Anticancer Drug Screen. Data for the cln2 rad14 strain (AID 165);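 also: 0% = growth equal to vehicle treated cultures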; conditions: S. cerevisiae cln2 rad14 strain, at 50.0 µM, active compounds read high
How it was run: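 Each compound was tested on cln2 rad14 yeast. Inhibition of growth was calculated against vehicle-exposed controls.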

[5] = NCI Yeast Anticancer Drug Screen. Data for the bub3 strain (AID 167); conditions: S. cerevisiae bub3 mutant strain, at 50.0 µM, active compounds read high
How it was run: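 Growth of a checkpoint-deficient yeast mutant is measured after compound exposure. Values represent inhibition relative to vehicle.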

[6] = NCI Yeast Anticancer Drug Screen. Data for the mlh1 rad18 strain (AID 175); conditions: S. cerevisiae mlh1 rad18 strain growth inhibition; at 50.0 µM; active compounds read high
How it was run: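 Vehicle-treated cultures served as the reference for growth inhibition in a yeast strain carrying DNA damage repair alterations exposed to each compound.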

Measured: growth inhibition

CCC(=O)c1ccccc1C#N
inactive: [1] 8.5% | [2] -3.25% | [3] 1.6% | [4] -4.3% | [5] 0.1% | [6] -1.45%

CCC(=O)Nc1ccc(C)cc1C
inactive: [1] 23.7% | [2] 12.9% | [3] 9.8% | [4] 13.7% | [5] 2.6% | [6] 3.45%

CC(=O)OCC1OC(n2cnc(Br)c2[N+](=O)[O-])C(OC(C)=O)C1OC(C)=O (stereo not given)
inactive: [1] 30.6% | [2] 3.4% | [3] 17% | [4] 14.5% | [5] 0.65% | [6] 2.75%

COC(=O)c1ccc(OCc2ccc3nc(OC)c(OC)nc3c2)cc1
inactive: [1] -32.1% | [2] -30.4% | [3] -50.1% | [4] 7.35% | [5] -28.9% | [6] -37%

Nc1c(OS(=O)(=O)c2ccccc2)cccc1OS(=O)(=O)c1ccccc1
inactive: [1] 20.8% | [2] -2.45% | [3] 18.8% | [4] 20.7% | [5] 39.7% | [6] 37.1%

O=C(COc1ccc(Cl)cc1)Nc1ccc(S(=O)(=O)O)c2ccccc12
inactive: [1] 9% | [2] 0.6% | [3] -12.4% | [4] -5% | [5] 1.65% | [6] 13.4%

Oc1c(Cl)cc(Cl)cc1C=Nc1cc(C(F)(F)F)ccc1N1CCc2ccccc2C1
inactive: [1] 53.5% | [2] 0.25% | [3] 50% | [4] 14.4% | [5] 42.8% | [6] 39.6%

Nc1ncnc2c1ncn2CCC(COCc1ccccc1)COCc1ccccc1
inactive: [1] 40.8% | [2] 0.4% | [3] 50.8% | [4] -10% | [5] 4.6% | [6] 11.7%

NS(=O)(=O)c1cc(Br)ccc1Br
inactive: [1] 8.2% | [2] 12.9% | [3] -0.35% | [4] 39.6% | [5] 17.6% | [6] -7.65%

O=C1CSC(c2cccs2)N1c1nncs1 (stereo not given)
inactive: [1] 27.4% | [2] -14.8% | [3] 19.3% | [4] 14.6% | [5] 11.6% | [6] 21.6%

O=c1[nH]c(=S)[nH]c2[nH]ccc12
inactive: [1] 6.75% | [2] -13.9% | [3] -19.6% | [4] -1.1% | [5] -0.6% | [6] -4.4%

COc1cc(/C=C2\C=Cc3ccccc32)ccc1N(C)C
inactive: [1] 5.45% | [2] -13.2% | [3] -6.85% | [4] -54.4% | [5] 3.8% | [6] -15.5%

Cc1cc2c(c(S(=O)(=O)c3ccc(Cl)cc3[N+](=O)[O-])c1)NCCC2
inactive: [1] 6.4% | [2] 11% | [3] 8.25% | [4] 15.3% | [5] 15.7% | [6] -0.7%

CCCCCCCCCCCCCCCCCCOCCOCCOCCOCCO
inactive: [1] -21.7% | [2] -10.3% | [3] -23.5% | [4] -43.5% | [5] -3.25% | [6] -19.5%

COC(Cc1cc(C(O)(c2ccc(C(C)(C)C)cc2)c2cc(CC(OC)(c3cc(C(OC)(c4ccc(C(C)(C)C)cc4)c4ccc(C(C)(C)C)cc4)c(C)cc3C)c3cc(C(OC)(c4ccc(C(C)(C)C)cc4)c4ccc(C(C)(C)C)cc4)c(C)cc3C)c(C)cc2C)c(C)cc1C)(c1cc(C(OC)(c2ccc(C(C)(C)C)cc2)c2ccc(C(C)(C)C)cc2)c(C)cc1C)c1cc(C(OC)(c2ccc(C(C)(C)C)cc2)c2ccc(C(C)(C)C)cc2)c(C)cc1C
inactive: [1] -2.75% | [2] -1.25% | [3] 9.05% | [4] -30.6% | [5] 5.55% | [6] 23.6%

CCOC(=O)/C=C/CI
inactive: [1] 12.8% | [2] -34.5% | [3] 10.4% | [4] 8.4% | [5] 13.5% | [6] 16.2%

CS(=O)(=O)CC(=O)c1ccc(O)cc1O
inactive: [1] 4.55% | [2] 3.55% | [3] -0.6% | [4] -43.2% | [5] -13.1% | [6] -7%

CC(C)(C)OC(=O)Cc1ccc2c(ccn2Cc2ccccc2)c1
inactive: [1] -26.2% | [2] -29.6% | [3] -10.9% | [4] -22.1% | [5] 4.65% | [6] -20%

C[N+](C)(C)C(C1=CCCC1=O)c1ccccc1 (stereo not given)
inactive: [1] 50% | [2] 43.3% | [3] 3.7% | [4] 26.9% | [5] 30.3% | [6] 43.6%

CC/C(=C/c1cccc([N+](=O)[O-])c1)C(=O)O
inactive: [1] -9.3% | [2] -23.9% | [3] 0% | [4] 6.1% | [5] -13.7% | [6] -0.2%

COC(=O)C(Cc1ccc2c(c1)OCO2)(NC(=O)c1ccccc1)P(=O)(OC)OC (stereo not given)
inactive: [1] -30.5% | [2] 1.05% | [3] -8.6% | [4] 16.8% | [5] -25.1% | [6] -32.5%

O[C@H]1[C@H]2[C@H](O)C[C@H](CCOCc3ccccc3)CN2C[C@H]1O
inactive: [1] -8.15% | [2] 7.8% | [3] -3.45% | [4] 20% | [5] 16% | [6] -22.9%

Cc1cccc(C(N)=O)c1
inactive: [1] 22.6% | [2] 6.7% | [3] 3.3% | [4] -4.75% | [5] 8.95% | [6] 32.9%

COc1c(C)c(C)c(OC(C)=O)c(C)c1COC(C)=O
inactive: [1] 53.9% | [2] 23.8% | [3] 33.2% | [4] 25.6% | [5] 42.9% | [6] 64.7%

BrCCOc1ccccc1
inactive: [1] 19.4% | [2] 8% | [3] -28.6% | [4] -29.5% | [5] -8.3% | [6] -25.5%

CC(C)CC(NC(=O)COc1cc(Cl)ccc1Cl)C(=O)O (stereo not given)
inactive: [1] -4.3% | [2] 19.2% | [3] 6.3% | [4] -18.6% | [5] -3.25% | [6] -40.4%

CCOC(=O)c1sc(Nc2cc(Cl)ccc2Cl)nc1C
inactive: [1] -6.2% | [2] -19.6% | [3] -9.2% | [4] -2% | [5] -8.3% | [6] -15.1%

COc1ccc2c(c1O)-c1cccc3c1C(C2)N(CCOCCCl)CC3 (stereo not given)
inactive: [1] 28.4% | [2] -12.8% | [3] -19.9% | [4] 12.9% | [5] 3.15% | [6] -8.85%

O=C(CCC(CCC(=O)c1ccccc1)[N+](=O)[O-])c1ccccc1
inactive: [1] 3.15% | [2] -10.8% | [3] 7.65% | [4] 4.55% | [5] 14.2% | [6] 20.5%

NC(=O)c1cc2ccccc2[n+](Cc2ccc(F)cc2)c1
inactive: [1] -0.2% | [2] 0.4% | [3] 6.45% | [4] -49.1% | [5] 4.9% | [6] -6.95%

CSCNC(=O)Nc1ccccc1
inactive: [1] 30.4% | [2] 33.9% | [3] 19.1% | [4] 0.25% | [5] 15% | [6] 8.9%

CC1(C)COC(c2ccc(CC(Cc3ccc(C4(C(C)(C)C)OCC(C)(C)CO4)cc3)C(=O)O)cc2)(C(C)(C)C)OC1
inactive: [1] -7.25% | [2] -19.8% | [3] 3.1% | [4] 5.15% | [5] 3.8% | [6] 5.35%

C=CCC1OC(=O)CCNC(=O)C(C)N(C)C(=O)C(C(C)C)N(C)C(=O)C(C(C)CC)NC(=O)C2CCCN2C1=O (stereo not given) (cyclo([X8]PI[NMeV][NMeA][βAla]); configuration not given here)
inactive: [1] 15.3% | [2] 10.1% | [3] 5.55% | [4] 11.5% | [5] 8.35% | [6] 17.8%

COc1ccc(CCC2(C)OCCCO2)cc1
inactive: [1] 9.75% | [2] -0.65% | [3] -0.85% | [4] -6.75% | [5] -5.8% | [6] 17.4%

CC(NS(=O)(=O)c1ccccc1)C(N)=O (stereo not given)
inactive: [1] 2.75% | [2] 2.1% | [3] 3.55% | [4] -11.2% | [5] 6.95% | [6] -2.4%

CCCCC(=O)C(CC)(c1ccccc1)N(C)C (stereo not given)
inactive: [1] -11.7% | [2] -31.1% | [3] -9.4% | [4] -21.2% | [5] -2.35% | [6] -17.9%

CSCC(=O)c1ccccc1
inactive: [1] 17.4% | [2] 6.55% | [3] 9.25% | [4] -6.3% | [5] 2.15% | [6] 5.3%

Cc1ccc(CCCC(=O)O)c2ccc3ccccc3c12
inactive: [1] 4.15% | [2] 2.4% | [3] 8.6% | [4] -9.4% | [5] 4.3% | [6] 3.55%

CCOC(=O)c1nc2ccc(C(F)(F)F)cc2nc1NCc1ccc(OC)c(OC)c1
inactive: [1] 5.7% | [2] 6.65% | [3] -28% | [4] -13.1% | [5] -23.5% | [6] -24.8%

COc1cc(C(=O)O)cc(OC)c1OC(C)=O
inactive: [1] 6.65% | [2] -7% | [3] 3.8% | [4] 9% | [5] -34.7% | [6] -8.65%
